“And” between values parts separate entries of the source, which are not always exact repeats. Equal entries are not always repeated. Results filed as inconclusive are left out. The source holds several records for some structures; these can differ, active in one and inactive in another. The source made the active and inactive calls. Unless noted, calls follow the shape of the dose curve; as a rule, active = well fitted curve in the direction sought with a large enough effect; inconclusive = small, poorly fitted or top-dose-only effect, or another doubt; inactive = no such curve, though single readings can be large; an effect the other way counts as inactive or inconclusive.

The text below walks through data of PubChem BioAssay (NCATS).

The nature of test [1]: Primary qHTS for inhibitors of nuclear receptor binding SET domain protein 2 (NSD2) in an isogenic RCH-ACV NSD2 p.E1099K mutant (9B) (AID 1645876). Also: nearly all actives have a fitted effect of over 70% in size. Also: potency is read from the fitted curve at half-maximal effect. The settings on record: RCH-ACV NSD2 E1099K (9B) viability, CellTiter-Glo, 72 h; series mostly up to 44.9 µM.
Test [2] in a line: Primary qHTS for inhibitors of nuclear receptor binding SET domain protein 2 (NSD2) in an RCH-ACV wild type WT cells (2C) (AID 1645877). Also: nearly all actives have a fitted effect of over 70% in size. Also: potency is read from the fitted curve at half-maximal effect. Particulars: RCH-ACV (leukaemia line) NSD2 WT (2C) viability, CellTiter-Glo, 72 h; series mostly up to 44.9 µM.
Test [3] has as its target Phospholipid hydroperoxide glutathione peroxidase GPX4 (Homo sapiens) (UniProt P36969). The test can be described thus: Primary qHTS Assay for Inhibitors of Recombinant Selenoprotein Glutathione Peroxidase 4 (GPX4) (AID 1845192). Also: nearly all actives have a fitted effect of over 65% in size. Also: potency is read from the fitted curve at half-maximal effect. Particulars: recombinant GPX4, GR-coupled NADPH fluorescence, 15 min; series mostly up to 50 µM. In short, it runs like this: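 GR-coupled assay: recombinant GPX4 preincubated 30 min with compound at room temperature; final 200 nM GPX4, 1 mM GSH, 0.5 mM cumene hydroperoxide, 0.5 mM NADPH, 100 nM GR, 0.01% BSA, pH 7.5 Tris. NADPH fluorescence (340/450 nm) read at 0 and 15 min.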

A short description of test [4]: qHTS drug screen for cell cycle checkpoint inhibitors in PARPi-resistant BRCA-mutant ovarian cancer cell lines. (AID 1963452; calls by dose curve; also: potency is read from the fitted curve at half-maximal effect). The settings on record: PEO1/OlaR viability, CellTiter-Glo luminescence, 96 h; for Z-AUC: stronger effect = lower value. The gist of the method:
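PEO1, PEO4 and PEO1/OlaR ovarian cancer cells, 600 per well, exposed 96 h at 37C to a dilution series. Viability read by CellTiter-Glo luminescence, normalized to DMSO and empty wells; activity summarized as Z-AUC.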
Background: qHTS replaces the single test concentration by a dilution series.

The nature of test [5]: NCATS anti-infectives library activity on HEK293 viability as a counter-qHTS vs the C. elegans viability qHTS (AID 1745854).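 Also: HEK293 cells exposed to compounds for 24 hr before the viability read; % is scaled to controls: 0 for no effect and ±100 for the full control effect.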 Particulars: HEK293 viability counter-screen; series mostly up to 41.8 µM. In short, it runs like this:
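HEK293 cells (1,500/well) exposed 24 hr at 37C to 1:5 titrations, up to 41.7 uM final; counter-screen to a C. elegans viability qHTS. Viability by CellTiter-Glo luminescence after 10 min at room temperature; digitonin as control.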

Test [6] concerns the target Glutathione peroxidase 1 (Homo sapiens) (UniProt P07203). The test can be described thus: Primary qHTS Assay for Inhibitors of Recombinant Selenoprotein Glutathione Peroxidase 1 (GPX1) (AID 1845191). Also: nearly all actives have a fitted effect of over 65% in size. Also: potency is read from the fitted curve at half-maximal effect. The settings on record: recombinant GPX1, GR-coupled NADPH fluorescence, 15 min; series mostly up to 48.8 µM. The gist of the method:
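GR-coupled assay: compounds preincubated 30 min at room temperature with GPX1, then reaction started with CHP; final 10 nM GPX1, 1 mM GSH, 0.5 mM CHP, 0.5 mM NADPH, 100 nM GR, 0.01% BSA, pH 7.5 Tris buffer. NADPH fluorescence (340/450 nm) read at 0 and 15 min.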

The target of test [7] is Rap guanine nucleotide exchange factor 3 (Homo sapiens) (UniProt O95398). Put plainly: Confirmatory qHTS for antagonist of cAMP-regulated guanine nucleotide exchange factor 3 (EPAC1) (AID 1645880).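 Also: plate controls were DMSO only for no effect and full effect of the ATA control for full effect; nearly all actives have a fitted effect of over 55% in size.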 The settings on record: EPAC1 Rap1B-BODIPY-GDP exchange, fluorescence; series mostly up to 115 µM. The gist of the method:
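Nucleotide exchange uses 100 nM EPAC1, 250 nM RAP1B-BODIPY-GDP and 50 uM GDP, with compounds in a concentration-titration series. After 5 min at room temperature, fluorescence (480 nm ex/540 nm em) is read every 5 min for 30 min. Data are normalized to control ATA and DMSO.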

Test [8] shares this target. Put plainly: Confirmatory qHTS for agonist of cAMP-regulated guanine nucleotide exchange factor 3 (EPAC1) (AID 1645881).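 Also: EPAC1 catalysed release of BODIPY-GDP from Rap1B seen as fluorescence loss; 100% = effect of cAMP agonist control; nearly all actives have a fitted effect of over 75% in size.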 Particulars: EPAC1 Rap1B BODIPY-GDP exchange fluorescence; series mostly up to 154 µM.
The mark [9] stands for this setting: measured here: PEO1 parental Z-AUC.

Chain of Glutathione peroxidase 1 (Homo sapiens) (P07203 whole entry, looked up): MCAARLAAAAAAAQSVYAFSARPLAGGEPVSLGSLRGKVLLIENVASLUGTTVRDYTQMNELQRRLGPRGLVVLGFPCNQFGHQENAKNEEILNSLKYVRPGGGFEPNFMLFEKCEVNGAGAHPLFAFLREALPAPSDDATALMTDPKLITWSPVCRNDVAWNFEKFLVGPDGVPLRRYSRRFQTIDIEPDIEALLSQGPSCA
Chain of Phospholipid hydroperoxide glutathione peroxidase GPX4 (Homo sapiens) (P36969 whole entry, looked up): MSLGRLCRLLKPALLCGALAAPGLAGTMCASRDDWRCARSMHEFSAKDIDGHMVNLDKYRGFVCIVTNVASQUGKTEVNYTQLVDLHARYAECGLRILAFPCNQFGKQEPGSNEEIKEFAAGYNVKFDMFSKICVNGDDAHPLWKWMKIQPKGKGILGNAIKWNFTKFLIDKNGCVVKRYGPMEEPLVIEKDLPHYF
Chain of Rap guanine nucleotide exchange factor 3 (Homo sapiens) (O95398 whole entry, looked up): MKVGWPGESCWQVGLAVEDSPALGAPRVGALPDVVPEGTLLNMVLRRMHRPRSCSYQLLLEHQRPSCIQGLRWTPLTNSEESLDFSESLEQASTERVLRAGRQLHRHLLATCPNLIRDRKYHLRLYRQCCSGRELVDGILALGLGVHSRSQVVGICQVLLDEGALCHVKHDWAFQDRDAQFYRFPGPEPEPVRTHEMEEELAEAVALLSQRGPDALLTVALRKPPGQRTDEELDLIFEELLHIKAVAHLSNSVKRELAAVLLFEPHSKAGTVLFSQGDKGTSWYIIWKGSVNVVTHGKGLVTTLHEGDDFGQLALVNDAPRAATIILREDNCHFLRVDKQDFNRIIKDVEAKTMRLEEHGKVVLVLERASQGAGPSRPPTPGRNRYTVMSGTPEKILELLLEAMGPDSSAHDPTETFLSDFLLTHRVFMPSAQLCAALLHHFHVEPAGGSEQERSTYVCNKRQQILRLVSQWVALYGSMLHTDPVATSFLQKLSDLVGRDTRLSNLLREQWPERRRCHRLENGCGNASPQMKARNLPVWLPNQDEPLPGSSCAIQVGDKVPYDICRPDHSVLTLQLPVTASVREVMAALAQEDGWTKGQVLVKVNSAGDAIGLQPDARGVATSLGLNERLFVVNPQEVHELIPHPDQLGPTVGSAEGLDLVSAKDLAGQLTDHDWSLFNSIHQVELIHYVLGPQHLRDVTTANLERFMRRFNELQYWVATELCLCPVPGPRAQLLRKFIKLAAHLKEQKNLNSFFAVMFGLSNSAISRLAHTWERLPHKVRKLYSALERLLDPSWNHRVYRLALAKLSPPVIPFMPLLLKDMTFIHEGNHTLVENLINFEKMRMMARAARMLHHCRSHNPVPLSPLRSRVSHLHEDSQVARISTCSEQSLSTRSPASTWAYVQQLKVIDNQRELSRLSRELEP

Consider `Cc1ccc(C(=O)OCc2ccc([C@@H](CN)C(=O)Nc3ccc4cnccc4c3)cc2)c(C)c1`, for which the values for the Potency in test [1] and in test [2] were 4.07 µM (active) and 3.62 µM (active), respectively. In addition, the Potency entry in test [3] was “inactive”. Besides, the Z-AUC was -1.52 (inactive) in test [4], -0.919 in test [4] (setting [9]) and -0.26 in test [4] (measured here: PEO4 Z-AUC).
With `COc1ccc2c(c1)[C@@H]1C[C@]1(C(=O)N1[C@@H]3CC[C@H]1CN(C)C3)Cn1c-2c(C2CCCCC2)c2ccc(C(=O)NS(=O)(=O)N(C)C)cc21`, the Potency in test [1] was 20.6 µM (active). Moreover, the call in test [5] was inactive.
`C[C@@H](OC[C@@]1(c2ccccc2)CC[C@]2(CCC(=O)N2)CN1)c1cc(C(F)(F)F)cc(C(F)(F)F)c1`: the Potency in test [1] and in test [2] was 9.34 µM (active) each time. The Potency result in test [6] and in test [3] was “inactive” in each case. The Z-AUC in test [4] is -0.524 (inactive); in test [4] (setting [9]), -0.495; in test [4] (measured here: PEO4 Z-AUC), -0.395.
`CCC[C@H](NC(=O)[C@@H]1[C@H]2CCC[C@H]2CN1C(=O)[C@@H](NC(=O)[C@@H](NC(=O)c1cnccn1)C1CCCCC1)C(C)(C)C)C(=O)C(=O)NC1CC1`: the Potency in test [2] is 5.9 µM (active). Besides, the outcome in test [5] was inactive. Besides, the Potency result in test [6] and in test [3] was “inactive” throughout. Also, the results for the Z-AUC in test [4], in test [4] (setting [9]) and in test [4] (measured here: PEO4 Z-AUC) were 1.49 (inactive), 0.769 and 0.725, respectively.
On to `COc1ccc(-c2ccc3c(N4CCOC[C@@H]4C)nc(N4CCOC[C@@H]4C)nc3n2)cc1CO`, for which the Potency was 0.059 µM (active) in test [1], 0.0934 µM (active) in test [2], 18.3 µM (active) in test [6] and 16.1 µM (active) in test [3]. The values for the Z-AUC in test [4], in test [4] (setting [9]) and in test [4] (measured here: PEO4 Z-AUC) were 1.14 (inactive), 0.497 and 0.69, respectively.
Turning to `Cc1noc(C)c1-c1ccc(-c2cc(C(N)=O)c(NC(N)=O)s2)c(O[C@H]2CCNC2)c1`, the Potency in test [1] was 16.6 µM (active); in test [2] it was 14.8 µM (active). The Potency entry in test [6] was “inactive”. The Z-AUC in test [4] is -0.139 (inactive); in test [4] (setting [9]), -0.81; in test [4] (measured here: PEO4 Z-AUC), -0.908.
With `O=C(O/N=C1\c2ccccc2-c2nc3ccccc3nc21)c1ccco1`, the Potency in test [1] is 18.4 µM (active). The Potency result in test [6] is “inactive”.
Turning to `CSc1ccc(C(=O)/C=C/c2cc(C)c(OC(C)(C)C(=O)O)c(C)c2)cc1`, the results for the Potency in test [1] and in test [2] were 19.1 µM (active) and 17.1 µM (active), respectively. In test [6], the Potency result was “inactive”. The Z-AUC in test [4] was -0.442 (inactive); in test [4] (setting [9]), 0.00794; in test [4] (measured here: PEO4 Z-AUC), -0.391.
In the case of `Cc1c(CN2CCC(Nc3ncnc4sc(CC(F)(F)F)cc34)CC2)ccc2c1cc(C#N)n2Cc1cn[nH]c1`, in test [2], the Potency is 3.32 µM (active). Moreover, the Potency entry in test [6] and in test [3] was “inactive” throughout. The Z-AUC was -0.417 (inactive) in test [4], -0.643 in test [4] (setting [9]) and -0.075 in test [4] (measured here: PEO4 Z-AUC).
Take `CCN1/C(=C/C(C)=O)Sc2ccc(O)cc21`: the Potency in test [2] is 14.6 µM (active).
As for `CC/C(=C(/c1ccc(/C=C/C(=O)O)cc1)c1ccc2[nH]ncc2c1)c1ccc(F)cc1Cl`, the Potency in test [2] is 23.5 µM (active); in test [3] it was 4.04 µM (active). Moreover, the Potency entry in test [6] is “inactive”. Further, the Z-AUC in test [4] is 1.39 (inactive); in test [4] (setting [9]) it was 0.628; in test [4] (measured here: PEO4 Z-AUC), -0.0261.
On to `Cc1ccc(Sc2ccccc2N2CCNCC2)c(C)c1`, for which the Potency was 10.5 µM (active) in test [1] and 7.42 µM (active) in test [2]. Also, the Potency result in test [6] and in test [3] was “inactive” in each case. The values for the Z-AUC in test [4], in test [4] (setting [9]) and in test [4] (measured here: PEO4 Z-AUC) were 0.87 (inactive), 0.0255 and -0.0248, respectively.
Take `NC(=O)c1cc(F)cc2c1C(=O)N(C1CCN(C3CCC(F)(F)CC3)CC1)C2`: the Potency result in test [1], in test [6] and in test [3] was “inactive” each time. Further, in test [5], the molecule was classed as inactive. Further, the Z-AUC in test [4] is -0.257 (inactive); in test [4] (setting [9]) it was -0.805; in test [4] (measured here: PEO4 Z-AUC), -0.459.
Take `[2H]C([2H])([2H])C(O)([C@@H](C)/C=C/[C@@H](C)[C@H]1CC[C@H]2/C(=C/C=C3C[C@@H](O)C[C@H](O)C3)CCC[C@]12C)C([2H])([2H])[2H]`: the Potency entry in test [1], in test [2], in test [6] and in test [3] was “inactive” each time. Moreover, the Z-AUC is 1.18 (inactive) in test [4], 0.263 in test [4] (setting [9]) and 0.327 in test [4] (measured here: PEO4 Z-AUC).
As for `NC(=O)C1=C(O)[C@@]2(O)C(=O)C3=C(O)c4c(O)cccc4C[C@H]3C[C@H]2CC1=O`, the Potency was 4.17 µM (active) in test [1] and 3.32 µM (active) in test [2]. Besides, in test [6], the Potency entry is “inactive”. Also, the Z-AUC in test [4] was -0.543 (inactive); in test [4] (setting [9]) it was -1.08; in test [4] (measured here: PEO4 Z-AUC), -1.12.
For `C[C@H]1C[C@@H](n2c(Nc3ccc(OC(F)(F)F)cc3)nc3cc(CCC(=O)O)ccc32)CC(C)(C)C1`, the Potency result in test [1] and in test [6] was “inactive” each time. In addition, the Potency in test [3] was 2.55 µM (active). Further, the Z-AUC was 0.184 (inactive) in test [4], 0.953 in test [4] (setting [9]) and 0.855 in test [4] (measured here: PEO4 Z-AUC).
As for `CN[C@H]1CN(c2ccc3c(=O)c(C(=O)O)cn(-c4nccs4)c3n2)C[C@@H]1OC`, the Potency in test [1] was 0.135 µM (active); in test [2], 0.0762 µM (active); in test [4], 1.59 µM (active). The Potency result in test [6] and in test [3] was “inactive” throughout. For the same molecule, the Z-AUC in test [4] is -0.941 (inactive); in test [4] (setting [9]) it was -1.7 and -1.57; in test [4] (measured here: PEO4 Z-AUC) it was -1.25 and -1.14.
As to `CC(C)(C)S(=O)(=O)c1ccc2nccc(Nc3n[nH]c4ccc(F)cc34)c2c1`, in test [1], the Potency was 13.2 µM (active). Also, the Potency result in test [6] and in test [3] was “inactive” in each case. The values for the Z-AUC in test [4], in test [4] (setting [9]) and in test [4] (measured here: PEO4 Z-AUC) were -0.44 (inactive), -0.407 and -0.499, respectively.
With `CC(C)(C)C[C@H]1N[C@@H](C(=O)NC2CCC(O)CC2)[C@H](c2cccc(Cl)c2F)[C@@]12C(=O)Nc1cc(Cl)ccc12` (some centres not stated), the results for the Potency in test [1] and in test [2] were 1.48 µM (active) and 0.468 µM (active), respectively. For the same molecule, the Potency result in test [6] and in test [3] was “inactive” in each case. The figures for the Z-AUC in test [4], in test [4] (setting [9]) and in test [4] (measured here: PEO4 Z-AUC) were -0.139 (inactive), 0.559 and 0.282, respectively.
With `CC1COc2ccccc2N1S(=O)(=O)c1cc(Cl)ccc1Cl` (configuration not stated), the Potency entry in test [7] and in test [8] was “inactive” throughout.
